# Bioassay records deposited in PubChem by National Center for Advancing Translational Sciences (NCATS).
# A selection: hits, their analogues and other compounds. The true share with any hit is near 1.5%.
# TrxR1 substrate = qHTS Assay for Substrates of Mammalian Selenoprotein Thioredoxin Reductase 1 (TrxR1): qHTS; purified TrxR1 substrate turnover, NADPH consumption readout; AID 588456, 2011; Potency, µM (top dose mostly 114 µM), for inactives: at the highest dose activity change, negative = substrate turnover; 0.01% of 390,000 active; note: potency is the fitted concentration of half-maximal effect; nearly all actives have a fitted effect of over 50% in size
# Target sequence (O89049 whole entry, looked up): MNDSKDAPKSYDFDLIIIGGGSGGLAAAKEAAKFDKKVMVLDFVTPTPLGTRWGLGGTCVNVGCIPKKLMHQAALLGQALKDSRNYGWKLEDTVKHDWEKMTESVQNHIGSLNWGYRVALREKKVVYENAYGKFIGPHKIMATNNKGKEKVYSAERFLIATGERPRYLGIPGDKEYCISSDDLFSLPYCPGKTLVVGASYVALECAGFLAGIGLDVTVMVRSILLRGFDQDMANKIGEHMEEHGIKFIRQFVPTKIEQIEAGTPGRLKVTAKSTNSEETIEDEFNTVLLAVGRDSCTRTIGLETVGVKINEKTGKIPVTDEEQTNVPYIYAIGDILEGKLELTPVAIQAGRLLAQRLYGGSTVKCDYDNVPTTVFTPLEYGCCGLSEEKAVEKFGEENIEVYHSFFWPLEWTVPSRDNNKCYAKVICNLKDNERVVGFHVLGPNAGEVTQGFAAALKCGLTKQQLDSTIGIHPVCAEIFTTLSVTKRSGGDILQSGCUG
#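 Rat TrxR1, dispensed at 90 nM, was prereduced with 400 uM NADPH (final) for 5 min at ~22 deg C, then incubated with compound 15 min before 400 uM selenite. A first-read NADPH fluorescence drop versus no-compound background flagged substrates.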
# GALK inhibitor = qHTS Assay for Inhibitors of Human Galactokinase (GALK) | Purified GALK, Kinase-Glo residual ATP luminescence | 0.007% of 270,000 active | AID 1868, 2009 | Potency, µM (titrated, usually from 57.5 µM), for the others: at the top dose activity change, negative = inhibition, hits mostly inhibitors | P51570; note: potency is the fitted concentration of half-maximal effect
#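 Human GALK (5 nM) with 35 uM ATP and 100 uM galactose in 20 mM HEPES pH 8.0, 5 mM MgCl2, 60 mM NaCl, 1 mM DTT, 0.01% BSA. After 1 h at room temperature, leftover ATP was read by Kinase-Glo Plus luminescence.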
# Coupling enz = qHTS Assay for Inhibitors of Fructose-1,6-bisphosphate Aldolase from Giardia Lamblia: Coupling assay counterscreen | coupling enzyme system counterscreen, AmpLite Red fluorescence | activity change, negative = inhibition, % at 58.2 µM, hits read low | 0.67% of 290,000 active; in the data active = activity change below about -30%
#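 First, compound is pin-transferred into glyceraldehyde-3-phosphate coupling-enzyme reagent at 57.5 uM final and held 10 min at RT. Next, substrate, coupling system and AmpLite Red are added. After 20 min RT, fluorescence (525/598 nm) is read.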
# Giardia killer = Small Molecules that selectively kill Giardia lamblia: qHTS | activity change, % at 7.66 µM, hits read low | 0.15% of 340,000 active | Giardia lamblia trophozoite viability; in the data active = activity change below about -80%; inconclusive = between about -30% and that limit;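 note: parasites exposed to compound for two days anaerobically before the ATP read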
#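 Compounds were tested on trophozoites seeded at 100 cells/well and held 48 hrs at 37 deg C anaerobically. An ATP-based luminescent kit measured the remaining live cells.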
# TrxR1 inh = qHTS Assay for Inhibitors of Mammalian Selenoprotein Thioredoxin Reductase 1 (TrxR1): qHTS; Thioredoxin reductase 1, cytoplasmic (Rattus norvegicus), O89049; 1% of 390,000 active; recombinant rTrxR1, NADPH fluorescence consumption, selenite substrate; Potency, µM (series often up to 114 µM), inactives show at the highest dose activity change, negative = inhibition, usual class: inhibitors; AID 588453, 2011; note: potency is the fitted concentration of half-maximal effect; nearly all actives have a fitted effect of over 65% in size
#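 Rat TrxR1 (90 nM in the dispensed reagent) was pre-reduced with 400 uM NADPH for 5 min at room temperature, then incubated with compound for 15 min. After 400 uM selenite was added, NADPH fluorescence (Ex 340/Em 450 nm) was followed for 8 min.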
# PI4K2A inh = qHTS for small molecular inhibitors of PI4K2A | purified PI4K2A, ADP-Glo luminescence, 1 h; active compounds read low | activity change, negative = inhibition, % at 76.9 µM | 0.13% of 420,000 active | AID 1346378, 2018; in the data active = activity change below about -50%; inconclusive = mostly about -30% to -49%;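 note: -100% = wells without enzyme as full effect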
#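 Compounds are screened against recombinant PI4K2A using PI as substrate and ATP, the latter dispensed at 300 microM. Reactions run one hour at ambient temperature before ADP-Glo detection; full inhibition defined by wells lacking enzyme.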
# Numbers without * were called inactive; ? = inconclusive; . = not tested or not shown; [ ] = remark or other dose. Unless noted, calls come from the whole dose curve; as a rule, active = well fitted curve in the direction sought with a large enough effect; inconclusive = small, poorly fitted or top-dose-only effect, or another doubt; inactive = no such curve, though single readings can be large; an effect the other way counts as inactive or inconclusive. Unless noted, % is set by controls: 0 for no effect and ±100 for the full control effect.
SMILES,TrxR1 substrate,GALK inhibitor,Coupling enz,Giardia killer,TrxR1 inh,PI4K2A inh
C=CCSc1nnc(N2C(=O)C(O)=C(C(=O)c3ccco3)C2c2ccccc2F)s1 (centres undefined),-14.1%,-1.1%,-14.1,-30.0,50.1µM*,-12.8
CSCCC1C(C#N)=C(N)Oc2n[nH]c(-c3cccs3)c21 (centres undefined),-0.5%,-0.7%,-12.9,12.6,10µM*,-7.1
COc1ccc(CC(=O)NCC(c2ccc(N(C)C)cc2)N2CCOCC2)cc1OC (centres undefined),5.4%[57.1 µM],.,.,.,12.2%[57.1 µM],-1.7
COc1cc2nc(C#N)nc(N)c2cc1OC,7.9%,.,.,.,12.7%,.
CCN(CC)CCNC(=O)c1ccc2c(c1NCCO)C(=O)c1ccccc1C2=O,-3.1%,10.2%,-31.3*,-11.6,1.5%,-14.6
Cc1cccc(C)c1NC(=O)CCS(=O)(=O)c1cccc2nonc12,0.6%,-1.2%,1.9,-17.6,-23.3%,-2.4
CC(=O)NC1N=C(C)N(c2ccccc2)C1=O (centres undefined),2.2%[57.1 µM],0.7%,-77.8*,-11.7,-3.2%[57.1 µM],?
CCOC(=O)c1ccc2c(c1)[C@@H]1C=CC[C@@H]1[C@H](c1cccc(OC)c1OC)N2,4.4%,.,.,.,17.9%,1.7
O=C(CN1CCCN(S(=O)(=O)c2ccc(Br)cc2)CC1)Nc1ccc2c(c1)OCO2,.,0.8%,-1.6,.,.,.
CCCCOc1cc(=O)[nH]c(=O)[nH]1,9.6%,0.2%,-0.5,1.0,-3.5%,-51.2*
CCCNC(=O)c1nnsc1S(=O)(=O)c1ccc(Cl)cc1,2.7%[57.1 µM],9.4%,-2.5,-4.5,?,8.8
N#CC1=C(N)C(C#N)(C#N)C2(CCC3(CC2)OCCO3)C2CC3(CC=C12)OCCO3 (centres undefined),5.6%,0.3%,-3.0,21.1,89.1µM*,-5.4
CCn1c(SCC(=O)Nc2ccccc2-c2ccccc2)nnc1-c1ccc(C)cc1,.,.,.,.,.,2.6
COC(=O)Cn1c(=NC(=O)CCS(=O)(=O)c2ccccc2)sc2c(OC)ccc(OC)c21,-1.6%,5.5%,.,-12.9,28.2µM*,-0.4
Cc1c(C)c2c(c(C)c1OC(=O)CCC(=O)OCCO)CC[C@@](C)(CCC[C@H](C)CCC[C@H](C)CCCC(C)C)O2,.,.,.,.,.,-4.5
COc1ccc(OCC(O)Cn2c(NCCO)nc3c2c(=O)n(C)c(=O)n3C)cc1 (centres undefined),6.9%,.,.,.,15.8%,-1.2
COc1ccc(-c2nnc(SCC(=O)Nc3c(C)cccc3C)nc2-c2ccc(OC)cc2)cc1,-10.0%,.,.,.,-14.1%,-3.0
c1cc(CNc2ccc3c(c2)OCO3)ccn1,10.8%,2.0%,-10.5,1.6,-19.3%,8.6
CCCCNc1cc(N2CCN(C3CCCCC3)CC2)c2noc3c2c1C(=O)c1ccccc1-3,-6.6%,.,.,.,6.1%,0.1
O=C(CSc1nnc(C2CCCCC2)n1-c1ccccc1)NCc1ccco1,12.9%,-2.7%,1.1,-13.2,12.6µM*,-0.4
CCC(C)NC(=O)c1c(F)c(F)c(F)c(F)c1F (centres undefined),11.0%[57.1 µM],-4.5%,-0.4,-2.2,10.8%[57.1 µM],-63.0*
CCNc1ncc2nc(C)c(=O)n(Cc3cccs3)c2n1,.,.,2.8,.,.,.
Cc1cc(CCCOc2c(C)cc(-c3noc(C(F)(F)F)n3)cc2C)on1,.,.,.,.,.,-1.3
CCN(CC)c1ccc(/C=C2/SC(=O)N(C(C)C)C2=O)o1,0.1%,1.8%,-38.3*,-11.7,3.16µM*,-6.4
CCOC(=O)C1CCN(C(=O)c2ccc3c(c2)N=C(CC)c2cc(C)ccc2S3)CC1,-6.3%,.,.,.,4.7%,-5.8
CCOC(=O)C1Nc2ccc(Br)cc2C2C=CCC12 (centres undefined),-2.1%,-0.1%,-1.0,-6.3,31.6µM*,6.0
CCN(C(=O)c1cnc(N2CCOCC2)c2ccccc12)c1cc(C)ccc1C,4.7%[57.1 µM],.,.,.,20.8%[57.1 µM],-9.7
CCCCn1c(/C=C/c2ccco2)nc2ccccc21,4.9%,0.3%,-5.4,1.5,50.1µM*,-4.2
Cn1c(=O)c(=O)n(C)c2cc(N3CCCC3)c(NS(=O)(=O)c3ccc(Cl)cc3)cc21,-0.6%,-4.7%,-17.4,-2.7,35.5µM*,-4.7
